In PubChem BioAssay (EPA / NIEHS):
Values joined by “and” are separate entries in the source; they are usually repeats but may differ in a detail not shown here. Equal values may be shown once. Results filed as inconclusive are left out. Some structures have more than one record in an assay (separate samples or runs), and their calls can disagree. Active and inactive are the calls of the source. How the source made its calls: active means hit-call score of the fitted dose curve at least 0.9, where 1 is the maximum; inconclusive means response in the unintended direction; inactive means score below 0.9.

Key:
[1] = biological target: human Ephrin type-B Receptor 1 (EphB1), EPHB1 (gene 2047) (UniProt P54762); assay: NVS_ENZ_hEphB1: NovaScreen (NVS) Enzymatic Assay for human Ephrin type-B Receptor 1 (EphB1) (AID 2283154)
How it was run: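 Cell-free kinase assay with recombinant enzyme, fluorescent substrate and electrophoretic mobility-shift separation of substrate and product; read 1 h after dosing. Single-concentration duplicate screen at 25 uM; loss of signal versus DMSO baseline.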

[2] = biological target: Glycogen synthase kinase-3 beta (Homo sapiens) (UniProt P49841); assay: NVS_ENZ_hGSK3b: NovaScreen (NVS) Enzymatic Assay for human Glycogen Synthase Kinase-3 beta (GSK3b) (AID 2283165)
Glycogen synthase kinase-3 beta (Homo sapiens), sequence (P49841 whole entry, looked up): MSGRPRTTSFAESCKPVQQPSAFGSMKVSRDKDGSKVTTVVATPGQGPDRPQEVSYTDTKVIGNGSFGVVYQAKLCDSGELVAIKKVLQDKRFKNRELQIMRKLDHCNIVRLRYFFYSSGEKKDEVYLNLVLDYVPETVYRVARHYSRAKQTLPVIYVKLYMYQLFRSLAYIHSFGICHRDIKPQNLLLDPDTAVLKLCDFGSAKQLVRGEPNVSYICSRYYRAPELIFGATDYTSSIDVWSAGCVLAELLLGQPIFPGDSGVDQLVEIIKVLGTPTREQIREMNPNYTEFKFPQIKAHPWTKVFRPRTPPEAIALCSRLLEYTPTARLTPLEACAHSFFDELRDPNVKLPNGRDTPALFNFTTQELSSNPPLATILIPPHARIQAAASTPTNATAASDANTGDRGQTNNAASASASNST
How it was run: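 Recombinant enzyme with specific fluorescent substrate, 1 h, product separated by electrophoretic mobility shift. Primary duplicate screen at 25 uM; actives (e.g. 30% inhibition) followed in singleton concentration-response to 50 uM. Signal loss fitted versus DMSO.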

[3] = biological target: Mitogen-activated protein kinase 3 (Homo sapiens) (UniProt P27361); assay: NVS_ENZ_hMAPK3: NovaScreen (NVS) Enzymatic Assay for human Mitogen-Activated Protein Kinase 3 (MAPK 3) (AID 2283177)
Mitogen-activated protein kinase 3 (Homo sapiens), sequence (P27361 whole entry, looked up): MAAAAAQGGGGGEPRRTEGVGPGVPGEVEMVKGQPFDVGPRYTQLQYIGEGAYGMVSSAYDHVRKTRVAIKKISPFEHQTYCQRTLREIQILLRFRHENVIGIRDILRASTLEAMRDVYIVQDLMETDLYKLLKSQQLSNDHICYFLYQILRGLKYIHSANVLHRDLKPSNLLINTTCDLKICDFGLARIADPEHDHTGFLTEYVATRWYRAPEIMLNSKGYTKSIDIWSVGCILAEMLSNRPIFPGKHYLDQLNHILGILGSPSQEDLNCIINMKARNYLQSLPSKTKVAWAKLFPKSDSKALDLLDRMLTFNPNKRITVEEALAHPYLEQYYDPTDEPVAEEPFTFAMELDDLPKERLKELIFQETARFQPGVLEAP
How it was run: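 Cell-free enzymatic assay with recombinant protein and specific substrate; fluorescence and electrophoretic mobility shift read-out 1 h after dosing. Primary screen duplicate at 25 uM; actives then run in concentration-response up to 50 uM, loss of signal versus DMSO.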

[4] = biological target: Collagenase 3 (Homo sapiens) (UniProt P45452); assay: NVS_ENZ_hMMP13: NovaScreen (NVS) Enzymatic Assay for human Matrix Metalloproteinase-13 (MMP13) (AID 2283182)
How it was run: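 Recombinant MMP13 cleaving fluorescent substrate, cell-free, measured 1 h after dosing. Primary duplicate screen at 25 uM; actives tested in concentration-response up to 50 uM; loss of signal relative to DMSO.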

[5] = biological target: human Matrix Metalloproteinase-7 (MMP7), MMP7 (gene 4316) (UniProt P09237); assay: NVS_ENZ_hMMP7: NovaScreen (NVS) Enzymatic Assay for human Matrix Metalloproteinase-7 (MMP7) (AID 2283183)
human Matrix Metalloproteinase-7 (MMP7), MMP7 (gene 4316), sequence (P09237 whole entry, looked up): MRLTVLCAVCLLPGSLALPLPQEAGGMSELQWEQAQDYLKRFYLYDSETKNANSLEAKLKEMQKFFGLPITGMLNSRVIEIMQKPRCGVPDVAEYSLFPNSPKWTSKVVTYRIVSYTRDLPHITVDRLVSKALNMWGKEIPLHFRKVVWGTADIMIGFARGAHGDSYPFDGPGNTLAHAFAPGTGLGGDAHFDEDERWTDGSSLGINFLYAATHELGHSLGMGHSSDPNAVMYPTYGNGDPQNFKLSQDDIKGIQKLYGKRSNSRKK
How it was run: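 Cell-free fluorescence enzymatic assay read 1 h after compound addition, activity loss analyzed against DMSO. Primary duplicate testing at 25 uM; compounds meeting threshold rerun in singleton concentration-response up to 50 uM.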

[6] = biological target: human Colony Stimulating Factor 1 Receptor (CSF1R), CSF1R (gene 1436) (UniProt P07333); assay: NVS_ENZ_hCSF1R: NovaScreen (NVS) Enzymatic Assay for human Colony Stimulating Factor 1 Receptor (CSF1R) (AID 2283150)
human Colony Stimulating Factor 1 Receptor (CSF1R), CSF1R (gene 1436), sequence (P07333 whole entry, looked up): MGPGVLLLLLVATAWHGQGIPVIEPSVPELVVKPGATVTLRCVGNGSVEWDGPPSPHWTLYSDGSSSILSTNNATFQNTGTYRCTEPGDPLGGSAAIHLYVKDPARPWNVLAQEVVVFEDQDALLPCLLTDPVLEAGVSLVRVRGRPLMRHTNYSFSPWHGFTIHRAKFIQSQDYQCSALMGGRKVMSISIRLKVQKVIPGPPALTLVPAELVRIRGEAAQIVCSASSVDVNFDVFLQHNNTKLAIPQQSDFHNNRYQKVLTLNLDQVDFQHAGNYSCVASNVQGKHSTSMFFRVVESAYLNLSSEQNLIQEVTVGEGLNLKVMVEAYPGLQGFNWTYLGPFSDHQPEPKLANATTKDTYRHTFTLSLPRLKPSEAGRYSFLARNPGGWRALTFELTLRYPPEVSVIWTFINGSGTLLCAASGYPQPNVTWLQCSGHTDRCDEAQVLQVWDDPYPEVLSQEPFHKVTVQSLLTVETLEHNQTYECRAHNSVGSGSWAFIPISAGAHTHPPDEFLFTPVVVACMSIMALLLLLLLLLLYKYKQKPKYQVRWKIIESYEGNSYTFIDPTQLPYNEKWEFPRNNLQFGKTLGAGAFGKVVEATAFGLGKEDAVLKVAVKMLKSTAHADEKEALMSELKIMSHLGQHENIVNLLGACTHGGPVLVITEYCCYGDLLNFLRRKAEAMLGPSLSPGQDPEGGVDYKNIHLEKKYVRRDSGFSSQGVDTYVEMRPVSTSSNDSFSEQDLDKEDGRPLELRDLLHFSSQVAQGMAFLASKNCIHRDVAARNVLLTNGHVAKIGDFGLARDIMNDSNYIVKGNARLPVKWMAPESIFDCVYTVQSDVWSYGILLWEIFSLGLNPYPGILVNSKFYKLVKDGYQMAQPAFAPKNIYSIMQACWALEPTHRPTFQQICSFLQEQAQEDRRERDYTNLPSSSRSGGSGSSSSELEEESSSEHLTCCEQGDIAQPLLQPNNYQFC
How it was run: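 Cell-free recombinant human CSF1R kinase with fluorescent substrate, product separated by electrophoretic mobility shift; read 1 h after dosing. Primary screen at 25 uM in duplicate, actives then in concentration-response up to 50 uM, relative to DMSO.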

[7] = biological target: human Dual Specificity Protein Phosphatase 3 (DUSP3), DUSP3 (gene 1845) (UniProt P51452); assay: NVS_ENZ_hDUSP3: NovaScreen (NVS) Enzymatic Assay for human Dual Specificity Protein Phosphatase 3 (DUSP3) (AID 2283152);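 further: phosphatase activity of recombinant human DUSP3 on a fluorogenic substrate without cells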
human Dual Specificity Protein Phosphatase 3 (DUSP3), DUSP3 (gene 1845), sequence (P51452 whole entry, looked up): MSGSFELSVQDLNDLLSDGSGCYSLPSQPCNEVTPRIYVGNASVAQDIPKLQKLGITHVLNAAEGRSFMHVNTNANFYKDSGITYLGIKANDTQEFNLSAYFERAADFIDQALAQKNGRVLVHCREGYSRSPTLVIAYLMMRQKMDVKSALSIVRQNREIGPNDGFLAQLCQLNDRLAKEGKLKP
How it was run: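 Cell-free assay with recombinant human DUSP3 and fluorogenic substrate, read by fluorescence intensity. Primary screen ran duplicate at 25 uM; actives followed up in concentration series; loss of signal versus DMSO scored.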

[8] = biological target: human Elastase, ELANE (gene 1991) (UniProt P08246); assay: NVS_ENZ_hElastase: NovaScreen (NVS) Enzymatic Assay for human Elastase (AID 2283153)
How it was run: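 Cell-free elastase from human neutrophils, 1.5 h after dosing, activity read by absorbance. Primary screen in duplicate at 25 uM; hits (e.g., 30% inhibition) rerun in singleton concentration-response up to 50 uM, fitted versus DMSO.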

[9] = biological target: human FYN Proto-Oncogene, Src family Tyrosine Kinase (Fyn), FYN (gene 2534) (UniProt P06241); assay: NVS_ENZ_hFyn: NovaScreen (NVS) Enzymatic Assay for human FYN Proto-Oncogene, Src family Tyrosine Kinase (Fyn) (AID 2283161)
How it was run: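 Recombinant enzyme with fluorescent substrate, product separated by electrophoretic mobility shift; read 1 h after dosing. Duplicate 25 uM single-point screen, actives retested in concentration series; loss of signal vs DMSO.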

[10] = biological target: human MAP Kinase-Activated Protein Kinase 2 (MAPKAPK2), MAPKAPK2 (gene 9261) (UniProt P49137); assay: NVS_ENZ_hMAPKAPK2: NovaScreen (NVS) Enzymatic Assay for human MAP Kinase-Activated Protein Kinase 2 (MAPKAPK2) (AID 2283178)
human MAP Kinase-Activated Protein Kinase 2 (MAPKAPK2), MAPKAPK2 (gene 9261), sequence (P49137 whole entry, looked up): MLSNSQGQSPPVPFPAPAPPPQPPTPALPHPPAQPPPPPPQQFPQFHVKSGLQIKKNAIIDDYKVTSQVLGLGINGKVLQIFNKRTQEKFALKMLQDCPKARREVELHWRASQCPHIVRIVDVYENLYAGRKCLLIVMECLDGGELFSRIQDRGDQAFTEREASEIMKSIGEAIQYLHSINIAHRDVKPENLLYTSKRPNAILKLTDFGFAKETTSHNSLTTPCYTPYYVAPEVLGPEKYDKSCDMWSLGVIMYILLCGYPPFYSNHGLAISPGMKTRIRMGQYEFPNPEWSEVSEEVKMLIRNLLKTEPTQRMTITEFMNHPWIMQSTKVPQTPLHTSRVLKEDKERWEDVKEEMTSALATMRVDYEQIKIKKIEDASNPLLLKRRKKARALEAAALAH
How it was run: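 Cell-free recombinant human MAPKAPK2 activity measured by fluorescence with electrophoretic mobility shift separation of substrate and product, 1 hr after dosing. Loss of signal versus DMSO; primary screen at 25 uM, concentration-response up to 50 uM.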

[11] = biological target: human Mitogen- and Stress-activated Protein Kinase-1 (Msk1), RPS6KA5 (gene 9252) (UniProt O75582); assay: NVS_ENZ_hMsk1: NovaScreen (NVS) Enzymatic Assay for human Mitogen- and Stress-activated Protein Kinase-1 (Msk1) (AID 2283187)
human Mitogen- and Stress-activated Protein Kinase-1 (Msk1), RPS6KA5 (gene 9252), sequence (O75582 whole entry, looked up): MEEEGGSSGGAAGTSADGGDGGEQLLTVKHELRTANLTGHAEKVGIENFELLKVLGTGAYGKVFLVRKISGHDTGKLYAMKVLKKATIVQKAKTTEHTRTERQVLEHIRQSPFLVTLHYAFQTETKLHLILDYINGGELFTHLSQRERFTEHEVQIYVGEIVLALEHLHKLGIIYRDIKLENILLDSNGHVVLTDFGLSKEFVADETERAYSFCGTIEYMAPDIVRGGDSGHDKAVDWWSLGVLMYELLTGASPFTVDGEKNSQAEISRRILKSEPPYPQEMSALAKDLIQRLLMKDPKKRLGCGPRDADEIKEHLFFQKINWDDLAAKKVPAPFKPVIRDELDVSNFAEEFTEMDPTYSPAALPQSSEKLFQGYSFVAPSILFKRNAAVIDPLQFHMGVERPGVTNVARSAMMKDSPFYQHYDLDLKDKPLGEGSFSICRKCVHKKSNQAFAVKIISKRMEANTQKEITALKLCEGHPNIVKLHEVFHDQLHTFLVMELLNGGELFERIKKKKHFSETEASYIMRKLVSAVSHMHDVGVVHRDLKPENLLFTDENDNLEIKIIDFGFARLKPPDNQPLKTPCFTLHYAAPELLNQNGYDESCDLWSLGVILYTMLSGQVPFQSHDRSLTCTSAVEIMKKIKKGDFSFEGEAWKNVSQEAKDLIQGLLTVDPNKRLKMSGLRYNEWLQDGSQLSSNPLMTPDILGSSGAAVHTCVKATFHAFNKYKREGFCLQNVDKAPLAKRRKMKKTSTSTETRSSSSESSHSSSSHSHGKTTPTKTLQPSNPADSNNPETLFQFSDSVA
How it was run: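 Recombinant kinase with fluorescent substrate; product separated by electrophoretic mobility shift, read 1 h after dosing. Screened in duplicate at 25 uM; hits (e.g. ≥30% inhibition) tested in concentration–response up to 50 uM. DMSO baseline.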

[12] = biological target: human Esterase Plasma (ES), BCHE (gene 590) (UniProt P06276); assay: NVS_ENZ_hES: NovaScreen (NVS) Enzymatic Assay for human Esterase Plasma (ES) (AID 2283157)
human Esterase Plasma (ES), BCHE (gene 590), sequence (P06276 whole entry, looked up): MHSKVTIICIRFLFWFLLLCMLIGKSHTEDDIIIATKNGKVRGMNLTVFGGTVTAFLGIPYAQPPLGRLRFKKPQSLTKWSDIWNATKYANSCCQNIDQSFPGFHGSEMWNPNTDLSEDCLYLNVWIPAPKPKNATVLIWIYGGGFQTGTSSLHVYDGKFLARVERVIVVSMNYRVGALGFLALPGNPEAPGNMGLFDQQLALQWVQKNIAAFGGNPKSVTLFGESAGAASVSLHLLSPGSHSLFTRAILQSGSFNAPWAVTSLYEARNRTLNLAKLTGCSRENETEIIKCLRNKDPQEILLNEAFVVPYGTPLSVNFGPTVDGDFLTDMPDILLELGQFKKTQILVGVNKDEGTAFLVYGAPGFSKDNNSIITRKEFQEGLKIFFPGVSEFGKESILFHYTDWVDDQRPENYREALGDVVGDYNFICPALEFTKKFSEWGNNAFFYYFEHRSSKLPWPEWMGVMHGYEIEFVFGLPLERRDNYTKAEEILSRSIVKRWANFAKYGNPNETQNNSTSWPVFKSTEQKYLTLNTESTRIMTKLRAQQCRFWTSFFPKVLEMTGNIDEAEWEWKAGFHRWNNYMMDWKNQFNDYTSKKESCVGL
How it was run: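 Esterase from human plasma, cell-free, colorimetric absorbance read 0.25 h after dosing. Screened at 25 uM in duplicate, with threshold-passing chemicals run in concentration-response up to 50 uM; loss of signal fitted versus DMSO.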

[13] = biological target: human Janus Kinase 2 (Jak2), JAK2 (gene 3717) (UniProt O60674); assay: NVS_ENZ_hJak2: NovaScreen (NVS) Enzymatic Assay for human Janus Kinase 2 (Jak2) (AID 2283169)
How it was run: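 Cell-free recombinant human JAK2 enzyme activity assay, fluorescence/electrophoretic mobility shift read 1 h after dosing. Screened in duplicate at 25 uM, then concentration-response up to 50 uM; activity as signal loss relative to DMSO.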

[14] = biological target: human c-Jun N-terminal Kinases (JNK2), MAPK9 (gene 5601) (UniProt P45984); assay: NVS_ENZ_hJNK2: NovaScreen (NVS) Enzymatic Assay for human c-Jun N-terminal Kinases (JNK2) (AID 2283171)
human c-Jun N-terminal Kinases (JNK2), MAPK9 (gene 5601), sequence (P45984 whole entry, looked up): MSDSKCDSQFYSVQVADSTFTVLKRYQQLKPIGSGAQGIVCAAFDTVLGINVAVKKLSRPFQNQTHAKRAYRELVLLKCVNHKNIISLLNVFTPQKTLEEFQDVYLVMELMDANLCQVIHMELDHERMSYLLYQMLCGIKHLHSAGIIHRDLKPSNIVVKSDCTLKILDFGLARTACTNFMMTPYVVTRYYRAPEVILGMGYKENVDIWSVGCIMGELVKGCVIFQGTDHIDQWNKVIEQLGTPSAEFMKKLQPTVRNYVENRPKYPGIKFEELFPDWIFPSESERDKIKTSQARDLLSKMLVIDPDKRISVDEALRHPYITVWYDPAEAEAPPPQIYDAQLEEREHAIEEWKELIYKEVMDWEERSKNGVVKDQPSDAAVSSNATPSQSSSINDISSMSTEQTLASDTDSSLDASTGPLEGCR
How it was run: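 Cell-free recombinant human JNK2 activity assay; fluorescent substrate and product separated by electrophoretic mobility shift, read 1 h after dosing. Primary duplicate screen at 25 uM; actives run in concentration-response up to 50 uM, relative to DMSO.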

[15] = biological target: human Matrix Metalloproteinase-3 (MMP3), MMP3 (gene 4314) (UniProt P08254); assay: NVS_ENZ_hMMP3: NovaScreen (NVS) Enzymatic Assay for human Matrix Metalloproteinase-3 (MMP3) (AID 2283185)
human Matrix Metalloproteinase-3 (MMP3), MMP3 (gene 4314), sequence (P08254 whole entry, looked up): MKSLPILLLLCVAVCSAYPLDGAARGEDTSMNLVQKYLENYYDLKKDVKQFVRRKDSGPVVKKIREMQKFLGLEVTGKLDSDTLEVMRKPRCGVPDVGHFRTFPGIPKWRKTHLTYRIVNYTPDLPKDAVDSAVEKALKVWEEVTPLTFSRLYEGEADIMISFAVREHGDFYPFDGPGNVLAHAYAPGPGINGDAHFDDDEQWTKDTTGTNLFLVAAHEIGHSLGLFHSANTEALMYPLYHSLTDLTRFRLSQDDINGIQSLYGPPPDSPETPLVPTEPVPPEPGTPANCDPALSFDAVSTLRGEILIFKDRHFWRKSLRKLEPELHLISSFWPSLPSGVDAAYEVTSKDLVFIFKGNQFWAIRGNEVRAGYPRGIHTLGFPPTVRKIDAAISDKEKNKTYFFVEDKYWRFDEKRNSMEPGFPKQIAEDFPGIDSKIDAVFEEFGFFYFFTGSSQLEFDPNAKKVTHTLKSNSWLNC
How it was run: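 Cell-free recombinant human MMP3 activity, fluorescence intensity read 1 h after dosing. Primary screen duplicate at 25 uM, actives retested in concentration series; loss of signal vs DMSO baseline.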

[16] = biological target: human Ephrin type-A Receptor 1 (EphA1), EPHA1 (gene 2041) (UniProt P21709); assay: NVS_ENZ_hEphA1: NovaScreen (NVS) Enzymatic Assay for human Ephrin type-A Receptor 1 (EphA1) (AID 2283158);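 further: activity is signal loss versus DMSO meaning EphA1 kinase inhibition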
How it was run: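 Recombinant kinase, fluorescent substrate, mobility-shift separation, fluorescence read at 1 h. Single-point duplicates at 25 uM; hits (e.g., ≥30% inhibition) run singleton concentration-response, max 50 uM. DMSO = negative control/baseline.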

[17] = biological target: Histone deacetylase 3 (Homo sapiens) (UniProt O15379); assay: NVS_ENZ_hHDAC3: NovaScreen (NVS) Enzymatic Assay for human Histone Deacetylase 3 (HDAC3) (AID 2283163)
How it was run: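 Recombinant human HDAC3 with fluorescent substrate, 1 h after dosing; product separated from substrate by electrophoretic mobility shift and read by fluorescence. Primary screen at 25 uM in duplicate; actives (e.g. ≥30% inhibition) retested in concentration-response up to 50 uM.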

[18] = biological target: human Matrix Metalloproteinase-2 (MMP2), MMP2 (gene 4313) (UniProt P08253); assay: NVS_ENZ_hMMP2: NovaScreen (NVS) Enzymatic Assay for human Matrix Metalloproteinase-2 (MMP2) (AID 2283184)
How it was run: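 Cell-free recombinant MMP2 activity with a fluorescent substrate, read 1 h after dosing. Primary screen in duplicate at 25 uM; actives then run in concentration series; loss of signal fitted versus DMSO.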

Measured: AC50

CCCN(CCC)c1c([N+](=O)[O-])cc(C(F)(F)F)c(N)c1[N+](=O)[O-]
inactive: [1]

CC(=O)[C@H]1CC[C@H]2[C@@H]3CCC4=CC(=O)CC[C@]4(C)[C@H]3CC[C@]12C
inactive: [2]

Oc1ccc(C(c2ccc(O)cc2)C(Cl)(Cl)Cl)cc1
inactive: [1] | [3] | [4] | [5]

S=C([S-])NCCNC(=S)[S-].[Mn+2]
active: [6] 5.51 µM | [2] 306 nM | [3] 10 µM | [10] 468 nM | [4] 6.6 µM | [11] 2.09 µM
inactive: [7] | [8] | [9] | [5]

CC(C)(c1ccc(O)cc1)c1ccc(O)cc1
inactive: [12] | [13] | [14] | [3] | [4] | [5] | [15]

S=C(S)NCCNC(=S)S.[Mn+2].[S-]C([S-])=NCCN=C([S-])[S-].[Zn+2]
active: [6] 963 nM and 315 nM and 12.9 µM | [16] 43.5 µM | [17] 10 µM and 445 nM | [2] 1.08 µM and 3.32 µM and 678 nM | [13] 7.51 µM and 40.2 µM | [3] 6.76 µM and 25 µM | [10] 408 nM and 399 nM | [4] 16.2 µM | [5] 3.74 µM | [15] 10.8 µM | [11] 1.45 µM and 9.58 µM
inactive: [16] | [13] | [14] | [4]

CCCOC(=O)NCCCN(C)C
inactive: [1] | [15]

CCCCC(CC)CN1C(=O)C2C3C=CC(C3)C2C1=O (configuration not stated)
inactive: [5] | [11]

O=C(O)C1(C(=O)Nc2ccc(Cl)cc2Cl)CC1
active: [14] 25 µM | [18] 8.27 µM
inactive: [6] | [2] | [10] | [15] | [11]

CCCCOC(=O)C(C)Oc1ccc(Oc2ccc(C(F)(F)F)cn2)cc1 (configuration not stated)
inactive: [6]

COc1nc(C)nc(NC(=O)NS(=O)(=O)c2ccccc2OCCCl)n1
active: [10] 36200 nM

c1ccc2[nH]c(-c3cscn3)nc2c1
active: [13] 2.27 µM
inactive: [12] | [16] | [9] | [2]

COCCO
inactive: [14]

C[C@]12C[C@H](O)[C@H]3[C@@H](CCC4=CC(=O)CC[C@@]43C)[C@@H]1CC[C@@H]2C(=O)CO
inactive: [15]

CC1(C)C(C=C(Cl)Cl)C1C(=O)OCc1cccc(Oc2ccccc2)c1 (configuration not stated)
inactive: [5]

COC(=O)CSc1cc(N=c2sc(=O)n3n2CCCC3)c(F)cc1Cl
inactive: [7] | [1] | [12]
